Measured values reported in the supplement of paper PMC11732987, “Enantioselective OTUD7B fragment discovery through chemoproteomics screening and high-throughput optimisation” (Communications Chemistry, 2025).

Assays:
Test in all cases: log2 ratio of Biotin-Ahx-Ub-VS probe labelling (fragment/DMSO); higher = less target engagement (more negative = stronger competition), active = hit call of the paper (q ≤ 0.05, log2 ratio ≤ -1)
Settings in all cases: compound concentration: 200 uM; treatment time: 3 h
[1] = biological target: T1, USP42 (UniProt Q9H9J4)
T1 sequence (whole entry): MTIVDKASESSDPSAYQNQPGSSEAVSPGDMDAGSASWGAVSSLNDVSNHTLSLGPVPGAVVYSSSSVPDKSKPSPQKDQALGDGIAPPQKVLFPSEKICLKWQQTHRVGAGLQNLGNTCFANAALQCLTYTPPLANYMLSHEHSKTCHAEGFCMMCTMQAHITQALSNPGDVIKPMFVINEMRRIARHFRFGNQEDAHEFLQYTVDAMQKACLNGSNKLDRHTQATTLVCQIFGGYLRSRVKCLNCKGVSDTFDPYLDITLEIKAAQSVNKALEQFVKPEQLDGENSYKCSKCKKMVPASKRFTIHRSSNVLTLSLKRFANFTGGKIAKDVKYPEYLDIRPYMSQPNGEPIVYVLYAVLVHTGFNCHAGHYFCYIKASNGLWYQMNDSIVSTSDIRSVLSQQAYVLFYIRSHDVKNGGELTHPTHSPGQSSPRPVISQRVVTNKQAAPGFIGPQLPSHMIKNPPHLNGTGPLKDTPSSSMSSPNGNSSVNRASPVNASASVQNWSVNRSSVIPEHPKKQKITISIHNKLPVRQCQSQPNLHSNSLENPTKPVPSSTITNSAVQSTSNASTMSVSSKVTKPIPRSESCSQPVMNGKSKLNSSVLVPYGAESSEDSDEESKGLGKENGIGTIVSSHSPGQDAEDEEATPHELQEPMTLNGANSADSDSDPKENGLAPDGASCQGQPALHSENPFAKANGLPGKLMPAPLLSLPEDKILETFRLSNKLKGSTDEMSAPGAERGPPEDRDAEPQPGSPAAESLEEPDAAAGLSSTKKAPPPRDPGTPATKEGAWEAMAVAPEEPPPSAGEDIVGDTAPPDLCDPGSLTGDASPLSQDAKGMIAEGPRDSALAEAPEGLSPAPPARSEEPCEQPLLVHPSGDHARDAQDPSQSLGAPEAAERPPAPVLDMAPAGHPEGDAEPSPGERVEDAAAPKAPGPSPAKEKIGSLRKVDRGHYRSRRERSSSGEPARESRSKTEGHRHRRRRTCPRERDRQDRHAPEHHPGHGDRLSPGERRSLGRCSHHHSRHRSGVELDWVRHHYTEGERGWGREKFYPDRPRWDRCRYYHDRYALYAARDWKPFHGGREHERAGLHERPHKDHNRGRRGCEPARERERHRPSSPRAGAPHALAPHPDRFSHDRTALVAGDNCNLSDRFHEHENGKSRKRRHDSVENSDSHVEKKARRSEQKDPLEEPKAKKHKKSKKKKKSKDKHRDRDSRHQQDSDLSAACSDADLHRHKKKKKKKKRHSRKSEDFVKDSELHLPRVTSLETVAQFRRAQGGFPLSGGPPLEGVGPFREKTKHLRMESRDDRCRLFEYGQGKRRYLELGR
Procedure, shortened: (§1)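 HEK293T lysate (495 µg per sample, in Tris/CHAPS/IGEPAL buffer with protease inhibitors) was exposed in triplicate for 3 h to fragment at 200 µM or to vehicle, then to Biotin-Ahx-Ub-VS at 0.5 µM final for 1 h. Labelled DUBs were enriched on NeutrAvidin, digested with LysC and trypsin, and analysed by diaPASEF LC-MS/MS. Spectronaut label-free quantities were normalised to the global median, and values are average log2 ratios of fragment over vehicle from an unpaired t-test. Only proteins with ≥2 unique peptides were used.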

[2] = biological target: USP46 (UniProt P62068)
Procedure, shortened: as §1

[3] = biological target: T2, USP47 (UniProt Q96K76)
T2 sequence (whole entry): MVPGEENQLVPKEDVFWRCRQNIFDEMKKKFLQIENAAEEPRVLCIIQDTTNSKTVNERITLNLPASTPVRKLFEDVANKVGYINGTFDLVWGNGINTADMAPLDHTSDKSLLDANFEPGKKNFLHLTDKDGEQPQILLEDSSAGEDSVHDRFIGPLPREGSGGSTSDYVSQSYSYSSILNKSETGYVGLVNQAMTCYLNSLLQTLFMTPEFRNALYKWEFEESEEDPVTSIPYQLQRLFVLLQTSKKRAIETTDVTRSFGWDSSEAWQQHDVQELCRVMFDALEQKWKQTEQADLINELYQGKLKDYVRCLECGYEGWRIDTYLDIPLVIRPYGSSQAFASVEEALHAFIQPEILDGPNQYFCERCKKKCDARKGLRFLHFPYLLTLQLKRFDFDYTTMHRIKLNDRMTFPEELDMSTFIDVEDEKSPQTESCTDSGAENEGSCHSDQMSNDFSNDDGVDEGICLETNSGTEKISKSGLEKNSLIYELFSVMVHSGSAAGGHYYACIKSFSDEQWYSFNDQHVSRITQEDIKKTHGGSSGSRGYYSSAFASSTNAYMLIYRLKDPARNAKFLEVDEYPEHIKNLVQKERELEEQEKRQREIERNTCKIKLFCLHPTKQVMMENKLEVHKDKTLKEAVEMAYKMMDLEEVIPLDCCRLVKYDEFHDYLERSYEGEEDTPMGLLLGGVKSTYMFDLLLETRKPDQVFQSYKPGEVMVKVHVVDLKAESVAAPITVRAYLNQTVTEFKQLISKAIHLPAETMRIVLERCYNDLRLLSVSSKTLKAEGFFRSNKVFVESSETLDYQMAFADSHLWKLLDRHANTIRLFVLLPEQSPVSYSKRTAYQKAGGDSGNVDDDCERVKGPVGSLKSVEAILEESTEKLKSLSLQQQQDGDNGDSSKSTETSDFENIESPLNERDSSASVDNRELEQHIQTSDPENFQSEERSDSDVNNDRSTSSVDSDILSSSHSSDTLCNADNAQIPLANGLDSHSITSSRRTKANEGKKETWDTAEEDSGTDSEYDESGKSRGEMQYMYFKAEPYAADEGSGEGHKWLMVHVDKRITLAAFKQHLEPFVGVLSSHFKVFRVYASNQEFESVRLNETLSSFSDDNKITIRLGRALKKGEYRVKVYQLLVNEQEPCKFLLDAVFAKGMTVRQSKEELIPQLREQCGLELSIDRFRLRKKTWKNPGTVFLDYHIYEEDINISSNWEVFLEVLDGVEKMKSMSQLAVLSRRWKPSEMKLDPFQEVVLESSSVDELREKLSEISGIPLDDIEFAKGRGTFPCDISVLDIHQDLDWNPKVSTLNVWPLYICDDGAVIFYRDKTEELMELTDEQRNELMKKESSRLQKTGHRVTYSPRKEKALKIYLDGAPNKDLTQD
Procedure, shortened: as §1

[4] = biological target: T3, USP48 (UniProt Q86UV5)
T3 sequence (whole entry): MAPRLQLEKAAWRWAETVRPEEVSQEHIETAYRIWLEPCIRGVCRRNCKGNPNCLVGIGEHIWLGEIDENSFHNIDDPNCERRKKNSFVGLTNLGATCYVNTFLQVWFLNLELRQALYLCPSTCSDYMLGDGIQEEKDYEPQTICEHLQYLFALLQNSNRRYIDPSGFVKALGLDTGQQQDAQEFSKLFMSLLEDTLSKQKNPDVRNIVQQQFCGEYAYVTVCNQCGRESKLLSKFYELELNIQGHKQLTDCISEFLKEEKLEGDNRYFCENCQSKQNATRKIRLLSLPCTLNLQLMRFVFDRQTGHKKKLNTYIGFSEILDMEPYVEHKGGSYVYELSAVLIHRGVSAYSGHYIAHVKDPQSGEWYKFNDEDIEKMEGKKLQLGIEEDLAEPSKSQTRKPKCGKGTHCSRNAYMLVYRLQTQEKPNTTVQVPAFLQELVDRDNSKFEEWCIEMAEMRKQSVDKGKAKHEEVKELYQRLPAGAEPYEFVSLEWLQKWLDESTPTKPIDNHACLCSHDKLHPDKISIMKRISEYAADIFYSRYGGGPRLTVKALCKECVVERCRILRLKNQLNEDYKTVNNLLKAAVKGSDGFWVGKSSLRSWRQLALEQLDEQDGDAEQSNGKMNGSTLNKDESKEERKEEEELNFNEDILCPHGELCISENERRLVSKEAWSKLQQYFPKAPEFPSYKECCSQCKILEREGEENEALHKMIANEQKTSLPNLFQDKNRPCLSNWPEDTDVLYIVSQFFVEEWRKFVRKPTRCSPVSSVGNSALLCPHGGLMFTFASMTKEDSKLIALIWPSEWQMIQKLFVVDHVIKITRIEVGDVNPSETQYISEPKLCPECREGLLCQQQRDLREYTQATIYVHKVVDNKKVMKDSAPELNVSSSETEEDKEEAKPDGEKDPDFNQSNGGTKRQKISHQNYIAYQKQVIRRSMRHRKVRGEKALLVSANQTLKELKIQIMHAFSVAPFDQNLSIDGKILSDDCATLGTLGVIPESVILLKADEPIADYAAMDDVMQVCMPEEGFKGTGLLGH
Procedure, shortened: as §1

[5] = biological target: T4, USP5 (UniProt P45974)
T4 sequence (whole entry): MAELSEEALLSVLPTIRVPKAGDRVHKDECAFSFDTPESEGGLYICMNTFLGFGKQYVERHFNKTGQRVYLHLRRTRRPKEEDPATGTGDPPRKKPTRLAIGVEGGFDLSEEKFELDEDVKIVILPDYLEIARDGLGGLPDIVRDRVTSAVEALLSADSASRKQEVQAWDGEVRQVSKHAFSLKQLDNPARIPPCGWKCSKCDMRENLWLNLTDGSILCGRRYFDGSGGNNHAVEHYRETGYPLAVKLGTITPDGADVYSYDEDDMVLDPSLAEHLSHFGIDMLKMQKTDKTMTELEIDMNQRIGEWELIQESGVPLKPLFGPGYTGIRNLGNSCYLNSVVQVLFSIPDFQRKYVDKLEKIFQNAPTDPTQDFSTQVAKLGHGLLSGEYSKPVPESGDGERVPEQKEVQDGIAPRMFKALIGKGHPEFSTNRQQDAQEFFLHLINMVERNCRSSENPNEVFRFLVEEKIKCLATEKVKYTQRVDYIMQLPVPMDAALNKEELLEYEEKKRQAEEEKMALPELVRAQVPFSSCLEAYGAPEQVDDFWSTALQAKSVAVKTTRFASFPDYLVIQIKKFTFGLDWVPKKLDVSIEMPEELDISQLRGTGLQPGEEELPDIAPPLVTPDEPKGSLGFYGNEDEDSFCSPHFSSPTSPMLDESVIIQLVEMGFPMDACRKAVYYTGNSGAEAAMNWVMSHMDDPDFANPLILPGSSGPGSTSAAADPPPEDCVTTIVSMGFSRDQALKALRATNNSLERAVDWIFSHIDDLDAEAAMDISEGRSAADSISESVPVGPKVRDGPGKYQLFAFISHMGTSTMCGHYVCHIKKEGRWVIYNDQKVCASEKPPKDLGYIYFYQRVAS
Procedure, shortened: as §1

[6] = biological target: USP54 (UniProt Q70EL1)
Procedure, shortened: as §1

[7] = biological target: USP7 (UniProt Q93009)
Procedure, shortened: as §1

[8] = biological target: T5, USP8 (UniProt P40818)
T5 sequence (whole entry): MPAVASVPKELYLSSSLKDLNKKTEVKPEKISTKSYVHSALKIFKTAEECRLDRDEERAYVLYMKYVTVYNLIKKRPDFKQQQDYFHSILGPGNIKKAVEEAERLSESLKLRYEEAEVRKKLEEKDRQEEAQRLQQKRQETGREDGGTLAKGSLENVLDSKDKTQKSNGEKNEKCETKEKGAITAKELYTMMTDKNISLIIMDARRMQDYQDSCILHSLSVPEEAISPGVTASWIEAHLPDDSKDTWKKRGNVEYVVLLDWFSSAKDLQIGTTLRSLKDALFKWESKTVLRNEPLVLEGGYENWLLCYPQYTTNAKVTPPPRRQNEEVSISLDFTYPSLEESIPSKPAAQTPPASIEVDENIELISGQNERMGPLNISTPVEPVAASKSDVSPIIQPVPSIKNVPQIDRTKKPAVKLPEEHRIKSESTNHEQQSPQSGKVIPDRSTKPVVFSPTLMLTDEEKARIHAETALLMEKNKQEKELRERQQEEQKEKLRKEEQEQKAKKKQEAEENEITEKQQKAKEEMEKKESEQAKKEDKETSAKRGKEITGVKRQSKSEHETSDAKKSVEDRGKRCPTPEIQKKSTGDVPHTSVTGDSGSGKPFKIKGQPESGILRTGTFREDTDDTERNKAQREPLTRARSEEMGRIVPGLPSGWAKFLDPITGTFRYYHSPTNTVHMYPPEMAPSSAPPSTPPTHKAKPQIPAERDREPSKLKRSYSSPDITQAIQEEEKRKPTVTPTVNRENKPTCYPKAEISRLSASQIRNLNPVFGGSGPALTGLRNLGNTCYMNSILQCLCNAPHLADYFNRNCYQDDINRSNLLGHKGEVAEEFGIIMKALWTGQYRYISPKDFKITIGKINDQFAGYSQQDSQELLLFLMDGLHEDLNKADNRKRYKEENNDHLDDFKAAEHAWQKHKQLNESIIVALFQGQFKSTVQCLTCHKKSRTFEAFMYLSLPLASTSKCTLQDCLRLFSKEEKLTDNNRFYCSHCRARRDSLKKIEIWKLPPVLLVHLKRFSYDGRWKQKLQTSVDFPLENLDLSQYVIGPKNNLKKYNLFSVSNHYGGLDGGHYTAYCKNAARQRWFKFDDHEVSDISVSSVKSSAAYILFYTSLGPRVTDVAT
Procedure, shortened: as §1

Measured: log2 ratio of Biotin-Ahx-Ub-VS probe labelling

USP7, sequence (Q93009 whole entry, looked up): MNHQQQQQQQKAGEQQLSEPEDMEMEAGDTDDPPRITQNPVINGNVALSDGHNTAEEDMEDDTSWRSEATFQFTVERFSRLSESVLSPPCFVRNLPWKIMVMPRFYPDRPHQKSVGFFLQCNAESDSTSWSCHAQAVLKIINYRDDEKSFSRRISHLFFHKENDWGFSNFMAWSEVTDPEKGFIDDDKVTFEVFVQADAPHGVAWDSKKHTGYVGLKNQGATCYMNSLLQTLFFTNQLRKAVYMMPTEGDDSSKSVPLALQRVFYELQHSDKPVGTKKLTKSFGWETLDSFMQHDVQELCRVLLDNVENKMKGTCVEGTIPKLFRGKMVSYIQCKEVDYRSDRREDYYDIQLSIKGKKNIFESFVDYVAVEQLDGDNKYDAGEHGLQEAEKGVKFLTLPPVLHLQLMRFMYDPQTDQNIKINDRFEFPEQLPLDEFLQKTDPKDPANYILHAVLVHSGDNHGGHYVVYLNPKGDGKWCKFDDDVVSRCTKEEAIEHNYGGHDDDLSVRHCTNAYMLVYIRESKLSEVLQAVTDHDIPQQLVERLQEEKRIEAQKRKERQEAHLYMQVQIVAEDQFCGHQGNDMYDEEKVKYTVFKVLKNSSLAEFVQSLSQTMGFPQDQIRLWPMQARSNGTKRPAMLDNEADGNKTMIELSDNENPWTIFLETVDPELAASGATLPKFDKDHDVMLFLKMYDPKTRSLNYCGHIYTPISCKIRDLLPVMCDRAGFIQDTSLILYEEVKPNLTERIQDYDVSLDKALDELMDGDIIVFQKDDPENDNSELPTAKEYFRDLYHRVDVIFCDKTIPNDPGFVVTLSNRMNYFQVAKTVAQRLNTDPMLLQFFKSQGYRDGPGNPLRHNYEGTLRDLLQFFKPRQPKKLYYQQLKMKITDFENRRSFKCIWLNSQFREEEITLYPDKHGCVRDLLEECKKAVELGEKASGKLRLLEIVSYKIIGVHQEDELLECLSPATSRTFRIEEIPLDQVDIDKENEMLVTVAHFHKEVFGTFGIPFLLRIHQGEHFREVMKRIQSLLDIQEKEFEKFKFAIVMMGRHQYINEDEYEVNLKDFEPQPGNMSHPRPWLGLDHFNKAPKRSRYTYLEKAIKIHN
USP46, sequence (P62068 whole entry): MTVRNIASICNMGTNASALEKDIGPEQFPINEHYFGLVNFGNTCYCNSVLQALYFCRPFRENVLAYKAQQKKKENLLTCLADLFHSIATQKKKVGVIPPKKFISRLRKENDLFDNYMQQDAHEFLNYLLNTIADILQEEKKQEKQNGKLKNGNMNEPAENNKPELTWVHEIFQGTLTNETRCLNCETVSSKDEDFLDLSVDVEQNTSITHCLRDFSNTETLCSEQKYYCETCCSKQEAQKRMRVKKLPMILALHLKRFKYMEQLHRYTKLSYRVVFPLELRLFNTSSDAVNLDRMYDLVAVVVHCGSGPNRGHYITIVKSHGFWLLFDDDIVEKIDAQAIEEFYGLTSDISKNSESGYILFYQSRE
USP54, sequence (Q70EL1 whole entry): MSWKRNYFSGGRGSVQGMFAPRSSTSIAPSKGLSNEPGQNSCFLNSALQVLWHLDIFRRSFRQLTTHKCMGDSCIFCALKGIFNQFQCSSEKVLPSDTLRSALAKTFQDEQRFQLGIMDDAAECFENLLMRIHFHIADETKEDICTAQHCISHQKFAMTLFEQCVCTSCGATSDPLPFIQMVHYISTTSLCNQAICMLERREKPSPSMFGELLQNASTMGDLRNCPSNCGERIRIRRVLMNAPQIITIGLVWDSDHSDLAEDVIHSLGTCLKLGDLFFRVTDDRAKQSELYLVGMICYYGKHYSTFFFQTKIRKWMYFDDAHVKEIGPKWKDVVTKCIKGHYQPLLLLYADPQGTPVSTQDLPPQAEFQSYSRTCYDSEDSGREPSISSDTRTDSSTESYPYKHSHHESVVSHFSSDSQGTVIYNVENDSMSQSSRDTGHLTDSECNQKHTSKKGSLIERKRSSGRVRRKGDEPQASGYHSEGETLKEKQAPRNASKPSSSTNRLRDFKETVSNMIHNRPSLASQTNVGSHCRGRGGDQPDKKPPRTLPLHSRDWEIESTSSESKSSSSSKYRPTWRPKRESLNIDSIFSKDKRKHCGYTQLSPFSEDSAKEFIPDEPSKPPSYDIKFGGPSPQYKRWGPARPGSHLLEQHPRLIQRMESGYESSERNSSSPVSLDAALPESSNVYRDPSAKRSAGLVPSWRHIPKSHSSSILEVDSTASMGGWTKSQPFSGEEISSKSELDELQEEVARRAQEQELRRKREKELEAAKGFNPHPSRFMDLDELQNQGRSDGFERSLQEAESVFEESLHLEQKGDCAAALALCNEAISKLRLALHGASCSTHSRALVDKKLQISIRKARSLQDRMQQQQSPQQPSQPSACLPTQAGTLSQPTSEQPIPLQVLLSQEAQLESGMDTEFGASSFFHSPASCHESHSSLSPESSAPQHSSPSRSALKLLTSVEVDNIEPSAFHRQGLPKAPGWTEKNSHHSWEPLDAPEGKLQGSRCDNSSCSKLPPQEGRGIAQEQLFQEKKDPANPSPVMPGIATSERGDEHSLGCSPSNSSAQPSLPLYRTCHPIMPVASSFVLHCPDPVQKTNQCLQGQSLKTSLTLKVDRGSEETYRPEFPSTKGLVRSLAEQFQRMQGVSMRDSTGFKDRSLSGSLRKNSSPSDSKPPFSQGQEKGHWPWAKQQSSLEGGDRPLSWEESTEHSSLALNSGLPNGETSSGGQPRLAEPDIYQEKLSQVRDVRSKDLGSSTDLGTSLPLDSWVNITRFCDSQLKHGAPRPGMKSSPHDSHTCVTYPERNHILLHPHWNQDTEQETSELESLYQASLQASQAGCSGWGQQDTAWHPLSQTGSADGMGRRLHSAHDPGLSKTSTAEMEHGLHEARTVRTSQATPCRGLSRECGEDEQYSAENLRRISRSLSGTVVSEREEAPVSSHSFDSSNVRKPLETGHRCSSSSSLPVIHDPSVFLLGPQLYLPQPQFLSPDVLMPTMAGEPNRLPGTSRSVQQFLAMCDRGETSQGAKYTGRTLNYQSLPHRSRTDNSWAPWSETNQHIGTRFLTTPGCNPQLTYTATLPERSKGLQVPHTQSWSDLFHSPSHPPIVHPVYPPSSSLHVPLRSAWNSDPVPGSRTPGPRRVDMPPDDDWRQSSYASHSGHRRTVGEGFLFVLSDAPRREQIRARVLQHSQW

CCC(NC(=O)CCl)c1ccc(Cl)cc1 (stereo not drawn)
inactive: [1] 0.358 | [2] -0.00255 | [3] -0.558 | [4] -0.293 | [5] 0.0661 | [6] 0.671 | [7] -0.195 | [8] -0.0586
